What was measured:
Test in all cases: DAPPL (digital affinity profiling via proximity ligation, sequencing); 10 mM Tris-HCl pH 7.5, 50 mM NaCl, 1 mM DTT, 4% glycerol, room temperature, 30 min; GST-TFs on glutathione beads, 16-mer random dsDNA library, 0.1% formaldehyde crosslink after washing; high values mean tight binding
FEV = molecular target: T1, FEV (Homo sapiens, UniProt Q99581 1-238); settings: protein: recombinant; tags: N-terminal GST; dsDNA, one strand shown
T1 sequence: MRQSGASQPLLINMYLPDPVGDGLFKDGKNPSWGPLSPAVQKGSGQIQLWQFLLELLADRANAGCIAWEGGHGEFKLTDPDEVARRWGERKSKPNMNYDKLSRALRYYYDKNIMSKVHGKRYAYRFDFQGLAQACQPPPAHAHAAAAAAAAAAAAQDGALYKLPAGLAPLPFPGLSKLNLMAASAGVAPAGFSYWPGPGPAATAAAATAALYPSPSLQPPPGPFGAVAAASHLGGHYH
Outline: (§1)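 Human transcription factors were made in yeast as GST fusions, captured on glutathione beads and barcoded with DNA. With a tag-only sample included, the pool was incubated with 200 nmole of a random double-stranded 16-mer DNA library in Tris/NaCl/DTT/glycerol buffer at room temperature for 30 min, then crosslinked with 0.1% formaldehyde after washing, ligated by proximity, amplified and sequenced. For binding signal, each hexamer's read frequency for a factor is divided by its frequency for the tag-only sample.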

ETV5 = ETV5 (Homo sapiens, UniProt P41161 1-510); settings: protein: recombinant; tags: N-terminal GST; dsDNA, one strand shown
ETV5, sequence (P41161 whole entry): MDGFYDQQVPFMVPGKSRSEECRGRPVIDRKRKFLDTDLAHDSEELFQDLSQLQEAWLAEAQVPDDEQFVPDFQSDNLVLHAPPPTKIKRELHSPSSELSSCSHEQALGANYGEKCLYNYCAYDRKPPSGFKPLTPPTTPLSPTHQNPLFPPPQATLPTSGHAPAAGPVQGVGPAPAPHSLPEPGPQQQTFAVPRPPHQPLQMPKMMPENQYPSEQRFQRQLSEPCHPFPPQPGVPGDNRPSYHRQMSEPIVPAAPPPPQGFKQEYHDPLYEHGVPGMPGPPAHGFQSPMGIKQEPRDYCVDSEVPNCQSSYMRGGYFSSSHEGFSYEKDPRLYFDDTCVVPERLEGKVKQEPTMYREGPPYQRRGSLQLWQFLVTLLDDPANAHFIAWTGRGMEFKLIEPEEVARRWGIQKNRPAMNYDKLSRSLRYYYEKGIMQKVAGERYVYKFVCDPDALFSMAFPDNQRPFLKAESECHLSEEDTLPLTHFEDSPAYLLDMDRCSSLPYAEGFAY
Outline: as §1

HSF1 = HSF1 (Homo sapiens, UniProt Q00613 1-529); settings: protein: recombinant; tags: N-terminal GST; chain copies: 3; dsDNA, one strand shown
HSF1, sequence (Q00613 whole entry): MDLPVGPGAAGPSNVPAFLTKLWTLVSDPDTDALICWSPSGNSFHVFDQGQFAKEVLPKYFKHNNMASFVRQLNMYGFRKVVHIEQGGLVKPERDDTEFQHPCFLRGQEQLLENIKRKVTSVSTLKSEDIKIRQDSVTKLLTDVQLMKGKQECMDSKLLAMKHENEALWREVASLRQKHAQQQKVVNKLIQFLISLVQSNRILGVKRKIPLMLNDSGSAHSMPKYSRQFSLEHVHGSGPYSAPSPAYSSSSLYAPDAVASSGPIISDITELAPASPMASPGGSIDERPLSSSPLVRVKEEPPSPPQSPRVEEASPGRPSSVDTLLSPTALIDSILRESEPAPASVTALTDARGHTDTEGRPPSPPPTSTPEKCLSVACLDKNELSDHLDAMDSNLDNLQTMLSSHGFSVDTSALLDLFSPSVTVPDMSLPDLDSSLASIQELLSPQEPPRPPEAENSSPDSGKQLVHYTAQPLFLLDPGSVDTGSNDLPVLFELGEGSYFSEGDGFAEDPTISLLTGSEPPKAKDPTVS
Outline: as §1

SPIC = molecular target: T2, SPIC (Homo sapiens, UniProt Q8N5J4 1-248); settings: protein: recombinant; tags: N-terminal GST; dsDNA, one strand shown
T2 sequence: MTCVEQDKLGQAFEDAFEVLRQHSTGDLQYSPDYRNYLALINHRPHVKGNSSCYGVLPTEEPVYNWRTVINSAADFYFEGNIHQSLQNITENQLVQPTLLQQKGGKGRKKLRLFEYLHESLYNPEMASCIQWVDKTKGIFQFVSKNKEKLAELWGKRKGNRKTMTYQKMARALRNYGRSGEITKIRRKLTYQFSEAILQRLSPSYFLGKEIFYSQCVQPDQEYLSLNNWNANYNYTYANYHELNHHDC
Outline: as §1

ELF4 = ELF4 (Homo sapiens, UniProt Q99607 1-663); settings: protein: recombinant; tags: N-terminal GST; dsDNA, one strand shown
ELF4, sequence (Q99607 whole entry): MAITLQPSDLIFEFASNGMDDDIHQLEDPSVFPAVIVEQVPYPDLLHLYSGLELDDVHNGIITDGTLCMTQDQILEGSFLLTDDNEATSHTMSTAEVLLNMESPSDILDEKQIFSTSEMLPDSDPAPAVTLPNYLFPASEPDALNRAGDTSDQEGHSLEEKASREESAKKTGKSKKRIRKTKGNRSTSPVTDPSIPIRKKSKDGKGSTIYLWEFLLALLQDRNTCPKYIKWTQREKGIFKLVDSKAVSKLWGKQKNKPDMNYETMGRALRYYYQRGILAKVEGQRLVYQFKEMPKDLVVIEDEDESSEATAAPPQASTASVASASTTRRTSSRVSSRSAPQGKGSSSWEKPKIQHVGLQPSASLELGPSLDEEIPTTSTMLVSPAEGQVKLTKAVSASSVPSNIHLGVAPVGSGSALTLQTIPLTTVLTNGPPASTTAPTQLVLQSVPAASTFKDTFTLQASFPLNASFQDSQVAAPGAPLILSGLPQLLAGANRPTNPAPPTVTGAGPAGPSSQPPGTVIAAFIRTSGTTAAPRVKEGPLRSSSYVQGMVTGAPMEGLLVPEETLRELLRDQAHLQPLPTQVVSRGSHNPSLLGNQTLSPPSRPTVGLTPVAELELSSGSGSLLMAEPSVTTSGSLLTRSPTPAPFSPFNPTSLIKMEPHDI
Outline: as §1

ELK4 = molecular target: T3, ELK4 (Homo sapiens, UniProt P28324-2 1-405); settings: protein: recombinant; tags: N-terminal GST; dsDNA, one strand shown
T3 sequence: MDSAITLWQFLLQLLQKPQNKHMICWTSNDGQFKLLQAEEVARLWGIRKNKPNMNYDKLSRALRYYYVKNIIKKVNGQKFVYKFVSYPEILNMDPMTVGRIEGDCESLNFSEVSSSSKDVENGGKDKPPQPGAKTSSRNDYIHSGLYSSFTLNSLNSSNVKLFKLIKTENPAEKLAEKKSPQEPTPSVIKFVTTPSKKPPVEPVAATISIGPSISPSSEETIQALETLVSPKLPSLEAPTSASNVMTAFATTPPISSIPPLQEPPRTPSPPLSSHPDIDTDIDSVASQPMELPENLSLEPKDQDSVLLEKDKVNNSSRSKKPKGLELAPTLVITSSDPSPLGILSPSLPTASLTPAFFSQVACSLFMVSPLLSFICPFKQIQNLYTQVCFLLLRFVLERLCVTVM
Outline: as §1

ETV2 = molecular target: T4, ETV2 (Homo sapiens, UniProt O00321 1-342); settings: protein: recombinant; tags: N-terminal GST; dsDNA, one strand shown
T4 sequence: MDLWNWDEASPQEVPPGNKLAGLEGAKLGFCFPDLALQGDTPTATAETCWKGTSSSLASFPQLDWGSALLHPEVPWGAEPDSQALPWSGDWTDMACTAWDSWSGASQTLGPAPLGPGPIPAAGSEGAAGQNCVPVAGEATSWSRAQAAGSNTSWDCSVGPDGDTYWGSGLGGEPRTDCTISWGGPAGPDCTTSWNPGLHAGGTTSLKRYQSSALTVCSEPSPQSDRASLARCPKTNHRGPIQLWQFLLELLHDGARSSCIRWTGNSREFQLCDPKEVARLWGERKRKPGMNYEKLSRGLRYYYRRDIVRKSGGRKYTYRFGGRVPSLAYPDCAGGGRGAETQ
Outline: as §1

ELF3 = molecular target: T5, ELF3 (Homo sapiens, UniProt P78545 1-371); settings: protein: recombinant; tags: N-terminal GST; dsDNA, one strand shown
T5 sequence: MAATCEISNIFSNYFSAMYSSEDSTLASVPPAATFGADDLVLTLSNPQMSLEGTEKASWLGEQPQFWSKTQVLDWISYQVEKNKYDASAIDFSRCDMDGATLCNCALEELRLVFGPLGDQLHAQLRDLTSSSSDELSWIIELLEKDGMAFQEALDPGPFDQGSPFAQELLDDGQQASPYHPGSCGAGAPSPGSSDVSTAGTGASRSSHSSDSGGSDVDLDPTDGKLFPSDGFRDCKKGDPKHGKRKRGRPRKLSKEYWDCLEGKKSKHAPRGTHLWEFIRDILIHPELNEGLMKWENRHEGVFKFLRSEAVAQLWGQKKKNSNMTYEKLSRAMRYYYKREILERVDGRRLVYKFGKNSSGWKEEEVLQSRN
Outline: as §1

CRX = CRX (Homo sapiens, UniProt O43186 1-299); settings: protein: recombinant; tags: N-terminal GST; dsDNA, one strand shown
CRX, sequence (O43186 whole entry): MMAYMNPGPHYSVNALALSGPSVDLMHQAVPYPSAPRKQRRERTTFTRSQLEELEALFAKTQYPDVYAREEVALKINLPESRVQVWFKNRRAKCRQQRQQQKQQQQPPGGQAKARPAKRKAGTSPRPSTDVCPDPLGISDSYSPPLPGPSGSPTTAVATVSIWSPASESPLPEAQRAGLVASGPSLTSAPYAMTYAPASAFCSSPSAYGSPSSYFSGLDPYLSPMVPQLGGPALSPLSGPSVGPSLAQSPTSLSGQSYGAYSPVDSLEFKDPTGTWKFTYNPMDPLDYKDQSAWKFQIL
Outline: as §1

ETV1 = ETV1 (Homo sapiens, UniProt P50549 1-477); settings: protein: recombinant; tags: N-terminal GST; dsDNA, one strand shown
ETV1, sequence (P50549 whole entry): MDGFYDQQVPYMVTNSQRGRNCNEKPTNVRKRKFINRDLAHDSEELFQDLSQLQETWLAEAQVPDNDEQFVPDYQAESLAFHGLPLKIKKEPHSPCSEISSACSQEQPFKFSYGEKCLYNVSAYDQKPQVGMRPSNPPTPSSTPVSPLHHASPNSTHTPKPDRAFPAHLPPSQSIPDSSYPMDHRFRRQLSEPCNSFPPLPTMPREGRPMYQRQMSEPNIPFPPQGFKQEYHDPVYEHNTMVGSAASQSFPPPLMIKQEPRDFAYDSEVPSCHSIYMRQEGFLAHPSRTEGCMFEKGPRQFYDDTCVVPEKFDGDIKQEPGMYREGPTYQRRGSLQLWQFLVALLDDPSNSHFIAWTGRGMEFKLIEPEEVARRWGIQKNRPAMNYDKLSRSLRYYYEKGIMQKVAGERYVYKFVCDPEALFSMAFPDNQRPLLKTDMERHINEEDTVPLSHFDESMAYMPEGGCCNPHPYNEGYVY
Outline: as §1

In the case of CTCGCT, the binding signal (FEV) is reported as 1.67 fold enrichment (6-mer frequency, TF over GST control), the binding signal (ETV5) is reported as 1.66 fold enrichment (6-mer frequency, TF over GST control) and the binding signal (HSF1) is reported as 1.66 fold enrichment (6-mer frequency, TF over GST control). The binding signal (SPIC) was 1.76 fold enrichment (6-mer frequency, TF over GST control), the binding signal (ELF4) was 1.56 fold enrichment (6-mer frequency, TF over GST control) and the binding signal (ELK4) was 1.68 fold enrichment (6-mer frequency, TF over GST control). For the same sequence, the binding signal (ETV2) was 1.52 fold enrichment (6-mer frequency, TF over GST control), the binding signal (ELF3) was 1.83 fold enrichment (6-mer frequency, TF over GST control) and the binding signal (CRX) was 1.37 fold enrichment (6-mer frequency, TF over GST control). The binding signal (ETV1) was 1.71 fold enrichment (6-mer frequency, TF over GST control).

Source: publication PMC7862700, “An all-to-all approach to the identification of sequence-specific readers for epigenetic DNA modifications on cytosine”
